The first experiment has as its target RBM45. In words: pooled miR-30 sensor sort-seq; sequence = guide strand. The settings on record: shRNA.
The sequence TATTACTATAATAATCTTGTTC displayed a sensor-assay potency score (higher = more potent) of -0.451. For the sequence TATATCTTCTAATACGTCTAAA, the sensor-assay potency score (higher = more potent) is -0.714.

Consider TTTGAGGCAACTGTGATCCAGA, for which the sensor-assay potency score (higher = more potent) is -0.334. Same read-out and setting: with TAAAATACTGAACCACTCCATG the figure was -0.914. Sequence TTCTTCATCTTCAACATCTCGG yielded a sensor-assay potency score (higher = more potent) of 0.279.

For TTTATTTTTAGGTTCAGCCAAG, the sensor-assay potency score (higher = more potent) is -0.905. The same measure, in the same setting: with TACTATAATAATCTTGTTCAGA the figure was -0.469; with TAAATTGTTGCTGACTTGGGTT, 0.143. As for TGGAAGTACAACATCTGTCTGG, the sensor-assay potency score (higher = more potent) is -0.0344. In turn, TTCATCTTCAACATCTCGGTGA showed a sensor-assay potency score (higher = more potent) of 0.811. As to TTGAATAAGGATCTCGTTGAAC, the sensor-assay potency score (higher = more potent) was -0.518.

For another experiment, the target named is RBMX. The description is as above. The note with it: shRNA.
TCGACTTCCACCATATCCGTCA yielded a sensor-assay potency score (higher = more potent) of -0.253. Same read-out and setting: the figure for TATCCGTCACGTGAGCTGCTGT is -0.783. The same measure, in the same setting: the figure for TAGTATCACGAGAACTTGGGTA is -0.18. The sequence TATCGCTATATCCTCTTGATGG showed a sensor-assay potency score (higher = more potent) of -1. Still for that read-out and setting: the figure for TCCACTGCTACTGCGAACTGGT is -0.729. In the case of TACAGGAGCTCTTCCTCCCATT, the sensor-assay potency score (higher = more potent) is -1.19. As to TATCTCTTCCACGTGATACAGG, the sensor-assay potency score (higher = more potent) was -1.23. TCTCTATCGCTATATCCTCTTG: the sensor-assay potency score (higher = more potent) is -1.36. For TTTCTTGTCTGCCAACCCGATC, the sensor-assay potency score (higher = more potent) was -1.65. Same read-out and setting: with TACCACTTTCAAATGATGGTTT the figure was -0.141. On the same count and under the same terms, the figure for TCTATCGCTATATCCTCTTGAT is -0.479; for ATATCCACCGTCATCCATGTGT it is -0.304.

The values are drawn from the OligoGym collection.
Note: reference of the scale not given here.
